PubChem BioAssay (NCATS)
Results filed as inconclusive are left out. The source made the active and inactive calls. Unless noted, calls come from the whole dose curve.

Key:
[1] = qHTS for Inhibitors of the Functional Ribonucleoprotein Complex (vRNP) of Lassa (LASV) Arenavirus: LASV Primary Screen - GLuc reporter signal (AID 1347082; calls by dose curve; tested in HEK293 reporter line; note: nearly all actives have a fitted effect of over 60% in size)
[2] = qHTS for Inhibitors of the Functional Ribonucleoprotein Complex (vRNP) of Lassa (LASV) Arenavirus: Viability assay - alamar blue signal for LASV Primary Screen (AID 1347083; calls by dose curve; tested in HEK293 reporter line; note: nearly all actives have a fitted effect of over 80% in size)
[3] = qHTS for Inhibitors of the Functional Ribonucleoprotein Complex (vRNP) of Lymphocytic Choriomeningitis Arenaviruses (LCMV): Viability assay - alamar blue signal for LCMV Primary Screen (AID 1347085; calls by dose curve; tested in HEK293 reporter line; note: nearly all actives have a fitted effect of over 80% in size)
[4] = molecular target: Nucleoprotein (Lymphocytic choriomeningitis virus (strain Armstrong)) (UniProt P09992); experiment: qHTS for Inhibitors of the Functional Ribonucleoprotein Complex (vRNP) of Lymphocytic Choriomeningitis Arenaviruses (LCMV): LCMV Primary Screen - GLuc reporter signal (AID 1347086); note: nearly all actives have a fitted effect of over 70% in size
Chain of Nucleoprotein (Lymphocytic choriomeningitis virus (strain Armstrong)) (P09992 whole entry, looked up): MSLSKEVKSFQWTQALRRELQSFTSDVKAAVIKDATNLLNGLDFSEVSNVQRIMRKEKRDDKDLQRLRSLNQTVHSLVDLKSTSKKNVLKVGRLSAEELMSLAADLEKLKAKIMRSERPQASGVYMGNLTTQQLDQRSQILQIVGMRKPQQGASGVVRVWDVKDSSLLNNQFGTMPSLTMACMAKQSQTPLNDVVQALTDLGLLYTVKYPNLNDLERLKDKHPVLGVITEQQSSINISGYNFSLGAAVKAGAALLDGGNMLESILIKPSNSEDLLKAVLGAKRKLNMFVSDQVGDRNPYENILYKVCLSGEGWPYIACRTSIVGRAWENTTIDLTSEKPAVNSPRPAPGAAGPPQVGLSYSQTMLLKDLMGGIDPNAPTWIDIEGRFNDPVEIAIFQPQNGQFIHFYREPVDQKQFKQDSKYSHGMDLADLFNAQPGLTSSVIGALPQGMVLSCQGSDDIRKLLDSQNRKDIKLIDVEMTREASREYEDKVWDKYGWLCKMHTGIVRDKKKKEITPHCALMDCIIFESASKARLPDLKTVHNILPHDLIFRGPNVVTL

Measured: Potency
Potency is the fitted concentration of half-maximal effect.

C[C@@H](O[C@H]1OCCN(Cc2n[nH]c(=O)[nH]2)[C@@H]1c1ccc(F)cc1)c1cc(C(F)(F)F)cc(C(F)(F)F)c1
inactive: all assays above

COc1ccc(CCN2CCN(CCCc3ccccc3)CC2)cc1OC
inactive: all assays above

Cc1cn(-c2cc(NC(=O)c3ccc(C)c(Nc4nccc(-c5cccnc5)n4)c3)cc(C(F)(F)F)c2)cn1
inactive: all assays above

NC(=O)c1ccc(-c2nc(-c3ccc4c(c3)OCO4)c(-c3ccccn3)[nH]2)cc1
inactive: all assays above

Cc1c(C)c2c(c(C)c1OC(=O)c1cccnc1)CC[C@@](C)(CCC[C@H](C)CCC[C@H](C)CCCC(C)C)O2
inactive: all assays above

CCC(C)(Oc1ccc(C2(c3ccc(OC(C)(CC)C(=O)O)cc3)CCCCC2)cc1)C(=O)O (centres undefined)
inactive: all assays above

CCC[C@H](NC(=O)C(C#N)=Cc1cccc(Br)n1)c1ccccc1
active: [2] 34.3 µM
inactive: all other assays above

O=[N+]([O-])c1cccc(S(=O)(=O)NCCNS(=O)(=O)c2cccc([N+](=O)[O-])c2)c1
inactive: all assays above

COc1ncc(-c2ccc3nccc(-c4ccnnc4)c3c2)cc1NS(=O)(=O)c1ccc(F)cc1F
active: [1] 0.0485 µM | [2] 0.0097 µM | [3] 0.0172 µM | [4] 0.0343 µM

O=C(C=Cc1ccc(/C=C/C(=O)Nc2ccc(C3=NCCN3)cc2)cc1)Nc1ccc(C2=NCCN2)cc1
inactive: all assays above

CC1=C(/C=C/C(C)=C/C=C/C(C)=C/C(=O)O)C(C)(C)CCC1
inactive: all assays above

CC(=O)Oc1cccc(C)c1
inactive: all assays above

CN(C)c1ccc(N=NS(=O)(=O)O)cc1
inactive: all assays above

COc1cc(Nc2ncc3c(n2)-c2ccc(Cl)cc2C(c2c(F)cccc2OC)=NC3)ccc1C(=O)O
inactive: all assays above

Cn1c(=O)n(-c2ccc(C(C)(C)C#N)cc2)c2c3cc(-c4cnc5ccccc5c4)ccc3ncc21
active: [1] 0.0385 µM | [2] 0.0343 µM | [3] 0.0611 µM | [4] 0.0685 µM

CCCCC(CC)COC(=O)c1ccc(N(C)C)cc1 (centres undefined)
inactive: all assays above

S=C(NCc1ccc2c(c1)OCO2)N1CCN(c2ncnc3c2oc2ccccc23)CC1
inactive: all assays above

Brc1ccccc1-c1ccccc1
inactive: all assays above

O=C(O)CC(O)C(=O)O (centres undefined)
inactive: all assays above

CCCCCCCCCCCCCC(=O)OC(C)C
inactive: all assays above

CC1(C)SCCN(S(=O)(=O)c2ccc(OCC#CCO)cc2)[C@@H]1C(=O)NO
inactive: all assays above

CN1[C@@H]2CC[C@H]1CC(OC(=O)C(O)c1ccccc1)C2 (some centres undefined)
inactive: all assays above

CC(C)(C)C(O)/C=C/c1ccc2c(c1)OCO2 (centres undefined)
inactive: all assays above

S=c1[nH]c2ccccc2s1
inactive: all assays above

O=C1[C@H](Cc2ccc(O)cc2)N2C(=O)CCN(C(=O)NCc3ccccc3)[C@H]2CN1Cc1cccc2ccccc12
active: [1] 19.3 µM | [2] 19.3 µM | [3] 24.3 µM | [4] 19.3 µM

COc1cccc(OC)c1-c1cc(C(=O)NC2(C(=O)O)C3CC4CC(C3)CC2C4)nn1-c1ccnc2cc(Cl)ccc12 (centres undefined)
inactive: all assays above

C=CCNC(N)=S
inactive: all assays above

Nc1cccc(S(=O)(=O)N2CCCN(S(=O)(=O)c3ccc4c(c3)OCCO4)CC2)c1
inactive: all assays above

COc1ccccc1N1CCN(CC(O)COc2cc(OC)c(OC)c(OC)c2)CC1 (centres undefined)
inactive: all assays above

CC(C)(C)c1cc(C(=O)O)c(NC(=O)Nc2ccc3[nH]ncc3c2)s1
inactive: all assays above

O=C(Nc1ccc(OC(F)(F)F)cc1)c1sccc1NCc1ccnc2ccccc12
inactive: all assays above

CC(C)c1ccccc1Cc1cc(C(=O)Nc2ccc(S(=O)(=O)c3ccccc3C(C)(C)C)cc2)c(O)c(O)c1O
active: [1] 21.7 µM | [2] 19.3 µM | [3] 24.3 µM | [4] 24.3 µM

NCCS
inactive: all assays above

CC(C)CCCC(C)CCCC(C)CCCCC(C)CCCC(C)CCCC(C)C (centres undefined)
inactive: all assays above

c1ccc2occc2c1
inactive: all assays above

C/C(=C1\CCOC(=O)S1)N(C=O)Cc1cnc(C)nc1N
inactive: all assays above

COc1cc2nc(-c3ccc(N4CCN(C)CC4)cc3)nc(NCCN3CCOCC3)c2cc1OC
active: [1] 0.685 µM | [2] 0.769 µM | [3] 0.968 µM | [4] 0.432 µM

O=C(O)c1ccccc1O
inactive: all assays above

CC1(C)OC2=C(C(=O)c3ccccc3C2=O)[C@H](NCc2ccccc2)[C@H]1O
active: [1] 2.73 µM | [2] 3.06 µM | [3] 2.17 µM | [4] 0.863 µM

CCN1CCN(c2cc3c(cc2F)c(=O)c(C(=O)O)cn3C2CC2)CC1
inactive: all assays above

CCCCc1ccc(NS(=O)(=O)c2ccc(C)c(C(=O)N3CCN(c4cccc(C)c4C)CC3)c2)cc1
inactive: all assays above

Cc1cc(Nc2nc(N[C@@H](C)c3ncc(F)cn3)ncc2Cl)n[nH]1
inactive: all assays above

CCCCOCCOc1nc(-c2ccc(C(=O)O)c(F)c2)sc1C
inactive: all assays above

C=C1C(=CC=C2CCCC3(C)[C@@H]([C@H](C)C=CC=CC(O)(CC)CC)CC[C@@H]23)C[C@@H](O)C[C@@H]1O (some centres undefined)
inactive: all assays above

CCCCCN(CCC12CC3CC(CC(C3)C1)C2)C(=O)NCCCc1ccncc1
inactive: all assays above

CN1C(=O)C(Cc2c[nH]c3ccccc23)NC1=S (centres undefined)
inactive: all assays above

CCCCCCCCOc1ccc(C(=O)c2ccccc2)c(O)c1
inactive: all assays above

CCC(C(=O)O)c1ccc(N2Cc3ccccc3C2=O)cc1 (centres undefined)
inactive: all assays above

Cc1cc2c(cc1C1(c3ccc(C(=O)O)cn3)CC1)C(C)(C)CCC2(C)C
inactive: all assays above

CC(C)(C)c1nnc(NS(=O)(=O)c2ccccc2)s1
inactive: all assays above

Cn1cncc1[C@@](N)(c1ccc(Cl)cc1)c1ccc2c(c1)c(-c1cccc(Cl)c1)cc(=O)n2C
inactive: [1]
active: [2] 4.32 µM | [3] 2.43 µM | [4] 1.37 µM

Cc1ccccc1N=Nc1ccc(N=Nc2c(O)ccc3ccccc23)c(C)c1
inactive: all assays above

Cc1cnc(Nc2ccc(F)cc2Cl)nc1-c1c[nH]c(C(=O)N[C@H](CO)c2cccc(Cl)c2)c1
active: [1] 19.3 µM | [2] 15.3 µM | [3] 7.69 µM | [4] 17.2 µM

CCOc1cc(NC(C)=O)ccc1C(=O)OC
inactive: all assays above

CCN(c1ccccc1)c1cc(NC)[n+](C)c(C)n1
inactive: all assays above

CC(C)(Sc1ccc(CCN(CCCCC2CCCCC2)C(=O)NC2CCCCC2)cc1)C(=O)O
inactive: all assays above

O=C(O)c1ccc2c(c1)nc(Nc1cccc(Cl)c1)c1ccncc12
inactive: all assays above

CN(C)CCN(C)C(=O)c1ccc(NC(=O)Nc2ccc(-c3nc(N4CCOCC4)c4ccn(CC(F)(F)F)c4n3)cc2)cc1
active: [1] 0.0485 µM | [2] 0.0485 µM | [3] 0.0432 µM | [4] 0.0769 µM

Nc1nc2c(ncn2CCC(CO)CO)c(=O)[nH]1
inactive: all assays above

Cc1ccc(C(=O)Nc2cccc(C(F)(F)F)c2)cc1-c1ccc2nc(NCCN3CCOCC3)ncc2c1
active: [1] 10.9 µM | [2] 13.7 µM | [3] 19.3 µM | [4] 12.2 µM

COc1ccc(CCN(C)CCCOc2ccc(S(=O)(=O)c3[nH]c4ccccc4c3C(C)C)cc2)cc1OC
inactive: all assays above

[O-][n+]1cccc(CO)c1
inactive: all assays above

OCCC#Cc1nc(-c2ccc(F)cc2)c(-c2ccncc2)n1CCCc1ccccc1
inactive: all assays above

COc1cc2ncnc(-n3nc(-c4ccccn4)nc3N)c2cc1OC
active: [1] 13.7 µM | [2] 19.3 µM | [3] 7.69 µM | [4] 2.43 µM

C[C@H](CN1CCCC1)C(=O)c1ccc(C(F)(F)F)cc1
inactive: all assays above

CC1(C)CCC(c2ccc(Cl)cc2)=C(CN2CCN(c3ccc(C(=O)NS(=O)(=O)c4ccc(N[C@H](CCN5CCOCC5)CSc5ccccc5)c(S(=O)(=O)C(F)(F)F)c4)cc3)CC2)C1
inactive: all assays above
